# Results from PubChem BioAssay AID1851 (National Center for Advancing Translational Sciences (NCATS), 2009).
# Out of some 16,000 compounds screened, about 5,800 (36%) were called active. Inconclusive results (about 23%) are left out. The list shows a part of the results. Values without a mark were called inactive. Calls come from the whole dose curve; as a rule, active = well fitted curve in the direction sought with a large enough effect; inconclusive = small, poorly fitted or top-dose-only effect, or effect the other way; inactive = no such curve, though single readings can be large or run the other way.
# Biological target: Cytochrome P450 2C19 (Homo sapiens) (UniProt P33261)
# Sequence (P33261 whole entry, looked up): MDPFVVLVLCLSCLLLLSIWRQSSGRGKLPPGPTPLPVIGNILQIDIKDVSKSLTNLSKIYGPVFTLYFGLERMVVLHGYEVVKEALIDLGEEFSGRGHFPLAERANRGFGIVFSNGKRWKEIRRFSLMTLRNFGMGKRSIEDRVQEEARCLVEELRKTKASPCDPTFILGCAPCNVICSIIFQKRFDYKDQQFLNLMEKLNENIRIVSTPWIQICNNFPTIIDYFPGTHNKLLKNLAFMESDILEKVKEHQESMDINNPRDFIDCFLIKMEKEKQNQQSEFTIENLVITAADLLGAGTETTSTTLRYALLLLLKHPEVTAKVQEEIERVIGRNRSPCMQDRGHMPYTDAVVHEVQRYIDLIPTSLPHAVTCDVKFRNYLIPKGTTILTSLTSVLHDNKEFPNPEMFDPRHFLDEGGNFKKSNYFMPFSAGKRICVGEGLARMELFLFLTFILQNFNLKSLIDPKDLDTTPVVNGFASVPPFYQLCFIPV
# Test: Cytochrome panel assay with activity outcomes
# Conditions: recombinant CYP, pro-luciferin dealkylation, luminescence, p450-cyp2c19; series mostly up to 57.1 µM
# % is set by controls: 0 for no effect and ±100 for the full control effect.
Compound,AC50,"activity, negative = inhibition"
O=C(NCc1ccccc1)c1ccc(Cl)cc1[N+](=O)[O-],11.2 µM (active),–
CC(=O)Nc1ccc(Cc2ccc3[nH]c(=O)cc(C)c3c2)cc1,–,3.04% [at 11.4 µM]
CCOC(=O)C1CCCN(C/C=C/c2ccccc2[N+](=O)[O-])C1 (configuration not stated),3.98 µM (active),–
CCNCc1cc(OCC)c(OCC(=O)NCCc2ccccc2)cc1Cl,1.58 µM (active),–
C[C@@H]1CCN=C(N)S1,inactive,–
COc1ccc(NC(=O)N2CCCC3(CCN(C(=O)c4cccc(F)c4)CC3)C2)cc1,inactive,–
C[C@@H](C(=O)Nc1ccc2ccccc2c1)[C@@H]1C[C@@]1(C)[C@@H](N)c1ccccc1,inactive,–
CCOC(=O)C1=C(CN2c3ccccc3CC2C)NC(=O)NC1c1ccccc1 (configuration not stated),7.08 µM (active),–
Cc1nnc(S(=O)(=O)c2ccc(N=Nc3c(N)nc(N)nc3N)cc2)s1,–,32.1% [at 11.4 µM]
CCCCSC(=S)N(C)C1CCS(=O)(=O)C1 (configuration not stated),3.98 µM (active),–
NC(N)=NN=Cc1c(Cl)cccc1Cl,inactive,–
C=C(C)C1Cc2nc(N)nc(C)c2C1 (configuration not stated),inactive,–
O=S(=O)(O)c1cc(O)c2c(O)c(N=Nc3cccc4ccccc34)c(S(=O)(=O)O)cc2c1,–,-44.3% [at 11.4 µM]
COc1ccc(-n2nnnc2/C=C\Nc2ccccc2C(=O)c2ccccc2)cc1,0.316 µM (active),–
O=C1CCCN1c1ccc(S(=O)(=O)Oc2cccc(Cl)c2)cc1[N+](=O)[O-],0.501 µM (active),–
CCOc1ccc(-n2c(SCC(=O)Nc3ccc(OC)cc3OC)nc3c(c2=O)SCC3)cc1,5.01 µM (active),–
COC(=O)CN(c1ccccn1)S(=O)(=O)c1ccccc1,inactive,–
COc1ccc(-n2c(=O)c(C)nc3cnc(Nc4ccccc4)nc32)cc1,inactive,–
O=C1CC(c2ccc3c(c2)OCO3)Sc2nc3ccccc3n21 (configuration not stated),2 µM (active),–
CCCCc1ccc2nc(NC(=O)OC)[nH]c2c1,inactive,–
CC(C)CO/N=C1/C[C@@H](O)[C@@H](O)[C@@H]2[C@@H]3C(=O)N(C[C@@H]4CCCO4)C(=O)[C@H]3CC[C@@H]12,–,-18.3% [at 11.4 µM]
Cc1cc(Nc2ccccc2)nc(N)n1,inactive,–
CCCc1cc2c(cc1NC(=O)c1ccccc1Cl)OCO2,0.398 µM (active),–
O=C(O)c1nn(-c2ccc(Cl)cc2)c2c1C(=O)c1ccccc1C2=O,–,4.89% [at 11.4 µM]
CCN(CC)C(=O)CSc1nnc(-c2ccncc2)n1N,inactive,–
CCc1cc(C(=O)OC)c(NC(=O)CCCC(=O)O)s1,inactive,–

Compound,AC50,"activity, negative = inhibition"
Cc1nc(S(=O)(=O)N(C)c2ccccc2)c(C#N)c(C)c1Cl,6.31 µM (active),–
CCn1c2ccccc2c2cc(/C=N/n3cn[nH]c3=S)ccc21,3.55 µM (active),–
CCC(Sc1nc2cc3c(cc2c(=O)n1Cc1ccco1)OCO3)C(=O)Nc1ccccc1OC (configuration not stated),2.51 µM (active),–
COC(=O)[C@@]1(Cc2ccc(F)cc2)[C@H]2c3cc(C(=O)N4CCCC4)n(CCc4ccc(OC)c(Br)c4)c3C[C@H]2CN1C(=O)c1ccccc1,5.01 µM (active),–
CN1C(C(=O)Nc2ccccn2)=C(O)c2sccc2S1(=O)=O,–,-5.67% [at 25.6 µM]
COC(=O)c1c(NC(C)=O)sc(Cc2ccccc2)c1C,4.47 µM (active),–
CCN(CC)c1ccc(C(=O)OCc2cc(=O)oc3cc(O)ccc23)cc1,0.355 µM (active),–
CC(C)=CCC/C(C)=C/CO/N=C1/C[C@@H](O)[C@@H](O)[C@@H]2[C@H]3C(=O)N(c4ccc(F)cc4F)C(=O)[C@@H]3CC[C@H]12,–,-33.8% [at 11.4 µM]
CCOc1cc(CNCCCN2CCOCC2)cc(Br)c1OCC(=O)Nc1cccc(C(F)(F)F)c1,inactive,–
CCOC(=O)CSC1=C(C#N)C(c2sccc2C)C(C(C)=O)=C(C)N1 (configuration not stated),1.78 µM (active),–
NS(=O)(=O)c1cc(C(=O)O)c(O)c2ccccc12,–,-24.4% [at 11.4 µM]
Cc1cc2c(ncn2Cc2ccccc2)c([N+](=O)[O-])c1C,4.47 µM (active),–
NC/C=C\C(=O)O,inactive,–
Cc1sc(NC(=O)C2CCCCC2)c(C#N)c1-c1ccccc1,2.82 µM (active),–
COc1cccc(-c2cc(C(=O)N/N=C/c3ccc(OC)c(COC(C)=O)c3)c3ccccc3n2)c1,2.51 µM (active),–
COc1ccc2c3c(ccc2c1)N[C@H](C(=O)O)CC3,–,3.64% [at 11.4 µM]
COc1cccc(C2C3=C(CC(C)(C)CC3=O)OC(N)=C2[N+](=O)[O-])c1 (configuration not stated),8.91 µM (active),–
CCOCCCn1cnc2c(c1=O)c1nc3ccccc3nc1n2-c1ccccc1,inactive,–
O=C(Nc1ccc2ncccc2c1)Nc1ccc2ncccc2c1,–,14.5% [at 11.4 µM]
CN1CCN(CCCBr)CC1,–,39.1% [at 11.4 µM]
Cc1nn(Cc2ccc(Cl)cc2)c(C)c1NC(=O)Cn1nc([N+](=O)[O-])c(Cl)c1C,inactive,–
CSc1nnc(-c2ccc(Cl)cc2Cl)o1,25.1 µM (active),–
COc1ccc(CSc2nnnn2C)cc1[N+](=O)[O-],10 µM (active),–
CC(C)(C)C(=O)NNC(=O)CCCOc1ccc(Cl)cc1Cl,11.2 µM (active),–
O=C1CCCC=C1[C@H](O)c1ccc([N+](=O)[O-])cc1,–,-22% [at 11.4 µM]
CO[C@H]1COC(=O)C/C=C\[C@H](C)COC(=O)[C@@H](OCc2ccccc2)/C=C\[C@@H]1C,–,-37% [at 11.4 µM]
